Data: ChEMBL document CHEMBL4888484, “Replenishing the malaria drug discovery pipeline: Screening and hit evaluation of the MMV Hit Generation Library 1 (HGL1) against asexual blood stage Plasmodium falciparum ,using a nano luciferase reporter read-out” (2022)
Among all 4,800 compounds or so, about 410 (8.5%) showed an effect of 50% or more. Many of the other results were omitted from the sample, so strong results are more common in it than they were.

What follows are compounds tested on Plasmodium falciparum (assay: Confirmatory screen in NF54 pLDH assay, in single point, at 2uM, 72h). Settings: timepoint 72 hour.
Format: functional, Erythrocyte

SMILES	% Inhibition
O=C(c1ccc2c(c1)OCO2)N1CCn2c1nc1ccccc12	3%
Cc1ccc(C)c(N2CCN(c3ncc4c(=O)n(-c5ccc6c(c5)OCO6)c(=O)[nH]c4n3)CC2)c1	3%
CNC(=O)CNC(=O)c1cccc(Cl)c1	12%
Cc1ccc(C(=O)N2C[C@@H]3C[C@H](NC(=O)c4cccnc4)[C@H]2C3)cc1F	-1%
CCn1cc(C(=O)O)c(=O)c2cc(F)c(N3CCN(S(=O)(=O)c4ccccc4)CC3)cc21	-6%
CCO[C@@]1(c2ccccc2)NC(=O)c2cc3c(cc21)OCCO3	-18%
Cc1ccc2c(c1)CCCN2S(=O)(=O)c1ccc2ccccc2c1	-7%
CN1CCCN(c2ccnc3ccsc23)CC1	39%
CC(C)CN1C(=O)CC[C@@H](C(=O)NCCCN2CCOCC2)[C@@H]1c1cccnc1	-17%
C[N+]12CCCCC1C(OC(=O)C1(c3ccccc3)CCCC1)CCC2 (configuration not stated)	60%
Cc1nn(C)c(C)c1CNc1ccc2c(c1)CCC(=O)N2	-13%
CC(=O)c1cccc(NC(=O)c2nonc2C)c1	-11%
Cc1nnc(NC(c2cnc3ccccc3c2)[C@H]2C[C@@H](O)C2)s1 (some centres not stated)	12%
Cc1ccc(N2C(=O)C[C@]3(CC3(c3ccccc3)c3ccccc3)C2=O)cc1	6%
COc1ccccc1C(=O)N1CCC([C@H](NC(=O)c2ccc3c(c2)OCO3)C(=O)NC(C)C)CC1	10%
CCNc1nc(C)cc(Nc2ccc(NS(=O)(=O)c3c(C)noc3C)cc2)n1	100%
O=C(Nc1[nH]c(=O)ncc1F)c1cccc2ccccc12	72%
C[C@]1(C(=O)O)Nc2ccccc2-c2nc(=O)c(-c3ccccc3)nn21	9%
Cc1cc2c(OC[C@@H](O)CN3CCOCC3)cccc2[nH]1	-7%
CC(C)(C)NC(=O)c1ncc(Br)cc1Br	5%
O=C(Cc1ccc(C(=O)Nc2nc(-c3ccccc3)cs2)cc1)c1ccccc1	12%
COc1ccc(C(=O)N2CC[C@H](c3nc(C4CCOCC4)no3)C2)cc1OC	11%
Cn1nc(C2CC2)c2c(C(F)F)cc(-c3ccc4c(c3)OCO4)nc21	2%

SMILES	% Inhibition
O=C(NCC1CC1)c1cn[nH]c1-c1ccccc1	1%
C[C@@H](NC(=O)Nc1ccc(Cl)c(Cl)c1)C(=O)O	10%
Cn1ccc(NC(=O)c2cccc3ccccc23)n1	4%
CC(C)Nc1nc2nonc2n2cnnc12	90%
CC(C)(C)c1cc2c(NCC3=CCOCC3)nccn2n1	9%
COc1ccccc1-n1c(=O)[nH]c2nc(N3CCN(c4ccccn4)CC3)ncc2c1=O	3%
CC[N+](C)(CC)CCOc1cc(C)c2ccccc2n1	40%
Cc1noc(C2CCN(CC(=O)Nc3ccccc3C(=O)NCC(C)C)CC2)n1	1%
Cc1cccnc1NC(=O)OC(C)(C)C	10%
COc1cc(C(=O)Nc2[nH]c(=O)ncc2F)ccc1Cl	68%
CCOc1ccc(C/C(=C/N)c2nc(-c3ccc(Cl)cc3)cs2)cc1	15%
O=S1(=O)N=C(NC[C@@H](O)Cc2ccccc2)c2ccccc21	7%
Cc1ccc2nc(-c3cccc(NC(=O)c4ccc5c(c4)OCO5)c3)oc2c1	-7%
Cc1cc(N2CCn3c(nc4ccccc43)C2)ccc1NC(=O)C1CCCCC1	14%
CCc1ccc(CN2C(=O)c3c(C(=O)OC)ncn3C[C@@]2(C)C(=O)NC2CCCCCC2)cc1	14%
Cn1c(C(=O)N2CC[C@H](N)C2)ccc1-c1cccc(Br)c1	11%
Cc1ccc(COc2cccc(CNC3CC3)c2)cc1	-1%
Cc1cccc2ncnc(N(C)[C@@H](C)Cc3ccc(O)cc3)c12	84%
COC(=O)C1C2CCC(C2)C1NC(=O)c1ccncc1 (configuration not stated)	2%
CCOc1ccc(Nc2c3ccccc3nc3ccccc23)cc1	96%
O=c1[nH]c(=O)n(Cc2cc(Cl)cc3c2OCOC3)cc1Cl	12%
CC(C)NC(=O)N1C[C@H]2CCCC(=O)N(Cc3cccc(F)c3)[C@H]2C1	8%
c1ccc(Nc2nc(-c3ccccc3)cc(-c3ccccc3)n2)cc1	5%

SMILES	% Inhibition
CCOC(=O)c1nc[nH]c1-n1nc(C)cc1C	7%
CC(C)(C)CC(=O)Nc1ccccc1C(N)=O	13%
O=C(c1[nH]nc(C2CC2)c1Br)N1CCC12CCC2	-3%
O=C(NCC1CCCCC1)c1cn[nH]c1-c1ccccc1	6%
CN(Cc1nccn1C)C(=O)c1cc2ccccc2[nH]1	15%
Cc1cc(-c2cncc(CN3CCCCC3)c2)ccc1F	8%
CCn1cc(S(=O)(=O)N2CC(Oc3cccc(-c4nc(C)no4)c3)C2)cn1	7%
CCC(CC)C(=O)Nc1cc(C2CC2)nn1-c1nc(-c2ccccc2)cc(=O)[nH]1	45%
O=C(Nc1cc(NC(=O)c2ccc(F)cc2)cc(Oc2cccnc2)c1)c1ccc(F)cc1	5%
COC1CCCC1NC(=O)Nc1ncc(Br)cc1C (configuration not stated)	79%
O=C(NCCCc1ccccc1)[C@H]1CCCN(c2nc3ccccc3[nH]2)C1	-4%
COc1ccc(-n2nc(C)c(Cc3ccc(Cl)cc3)c2O)cc1	12%
Cc1nnc(CNC(=O)Nc2cccc3c4c(oc23)CCCC4)o1	72%
COc1cccc(CCc2ccccc2OC[C@H](CN(C)C)OC(=O)CCC(=O)O)c1	-5%
CC1CCN(Cc2ccc(CNCc3c[nH]nc3-c3ccc(F)cc3)cc2)CC1	50%
Cc1nc(-c2ccccc2)cc2nn(CC(=O)NC3CCCCC3)c(=O)n12	-8%
CC(C)c1cc(=O)[nH]c(-n2nc(C3CC3)cc2NC(=O)c2ccc(F)cc2)n1	89%
O=C1[C@@H]2C[C@@H](CN2C(=O)c2cncnc2)Oc2ccccc2N1Cc1cccnc1	6%
CCOc1ccc(CN2CC[C@H](Nc3ncccn3)[C@@H](O)C2)cc1Cl	-18%
COc1ccc(NC(=O)[C@@H](c2cc(OC)c(OC)c(OC)c2)N(Cc2ccccc2)C(=O)Cn2nnc3ccccc32)cc1	-15%
CCN1C(=O)Cc2cc(NC(=O)c3ccc(Br)o3)ccc21	12%
